According to PubChem BioAssay (NCI):
About 83,000 compounds went through this panel and 20% of them were active in at least one assay; those are over-represented in the sample as a whole.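 Plates (96-well) were seeded with cells, treated with compound at one concentration, and incubated for 48 hours before percent growth was determined.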 Unmarked numbers belong to inactive results. Calls of active or inactive are those of the source.

These compounds were tested on SW-620 colon (assay: NCI-60 one-dose screen, 48 h (100 = growth as untreated, 0 = no growth, -100 = all killed)). Settings: 10 µM unless noted.
Procedure: Growth inhibition of the SW-620 human tumor cell line is measured as a screen for anti-cancer activity. Cells are grown in 96 well plates and exposed to the test compound for 48 hours. Compounds are tested at a single concentration, which is 10^-5 M for most compounds. The reported endpoint is percent growth (GI% or GIPRCNT), where numbers from 0 - 100% represent growth inhibition, and numbers from -100% - 0 represent cell death. For example, a value of 40 represents 60% growth inhibition. A value of 0 means no net growth occurred over the course of the experiment. A value of -40 indicates 40% of cells at the beginning of the experiment died by the end of the experiment. A value of -100 means all cells are dead at the end of the experiment.
NCI-60 Human Tumor Cell Lines Screen was performed using the standard one-dose NCI protocol, which is described in more detail at https://dtp.cancer.gov/discovery_development/nci-60/default.htm.
Compounds with GIPRCNT values below 10 were considered active. Activity score was based on GIPRCNT using the following formula: […]
Score is 0 for GIPRCNT values of 100 or above, 50 for GIPRCNT values of 0, and 100 for GIPRCNT values of -100.

Structure (SMILES) | growth
O=C(Nc1ccc(-n2cc(-c3ccncc3)c(-c3ccc(O)c(Cl)c3)n2)cc1)c1cc(C(F)(F)F)cc(C(F)(F)F)c1 | 76.2%
Nc1ccc(S(=O)(=O)Nc2cc(I)cc(I)c2)cc1 | 119%
CCNC(=O)Oc1ccc(/C(=C(/CC)Cc2ccccc2)c2ccc(OCCN3CCOCC3)cc2)cc1 | 59.3%
COc1ccc(Cl)cc1NC(=O)c1cc2c([nH]1)-c1nc(NC(=O)C(C)(C)C)sc1CC2 | 62.6%
O=C(O)c1cccc(S(=O)(=O)c2ccccc2)c1 | 98.5%
CC(=O)n1cc(/C=C2\N=C(c3ccc(Cl)cc3)N(c3ccc(S(=O)(=O)Nc4nccs4)cc3)C2=O)c2ccccc21 | 96.2%
COc1ccc(Cn2cc3c(c2-c2cc(OC)c(OC)c(OC)c2)CCc2c(CO)noc2-3)cc1 | 21.4%
COc1cc(CN(c2ccc(Cl)cc2)C2OC(=O)c3ccccc32)cc(OC)c1OC (stereo not given) | 30.8%
C#C[C@H](O)/C=C/CCCCCCC#C[C@H](O)CC[C@@H](O)C#CCCCCCC/C=C/[C@@H](O)C#C | 71.9%
COc1ccc(-c2nnc(SCC(=O)N3CCN(c4cc5c(cc4F)c(=O)c(C(=O)O)cn5C4CC4)CC3)o2)cc1OC | 96.2%
COc1ccc(Cl)cc1NC(=O)c1cc2c(n1C)-c1nc(NC(=O)C(C)(C)C)sc1CC2 | 107%
CCn1c(SC)nnc1-c1cc2c([nH]c3ccccc32)c(-c2cccc(O)c2)n1 | 33.1%
O=C(Nc1cccc(-n2ccc3c(NC(=O)c4ccccc4)ncnc32)c1)Nc1ccc(Cl)c(C(F)(F)F)c1 | 41.3%
COc1ccccc1S(=O)(=O)Nc1ccc2c3c(cc(-c4cnn(C)c4)nc13)C(=O)N2C | 63.2%
Cc1ccc(/C=C2/C(=O)Nc3cc(Cl)c(-c4csc(N)n4)cc32)cc1 | 58.6%
COc1ccc(/C=C2/C(=O)Nc3cc(Cl)c(-c4csc(N)n4)cc32)cc1 | 31.2%
O=C1/C(=C/c2cccc3cnccc23)Cc2cc(F)ccc21 | 101%
CCCC(C)(C)COC(=O)c1cccc(N)c1 | 104%
O=C1c2ccccc2OC=C(c2ccccc2)N1CCCCN1CCCCC1 | 71.5%
CC1CCc2cc(F)cc3c(=O)c(C(=O)O)cn1c23 (stereo not given) | 106%

Structure (SMILES) | growth
Cc1nccc2c3ccc(OCc4cn(Cc5ccc(Br)cc5)nn4)cc3n(CCCc3ccccc3)c12 | 97.8%
COc1cc(-c2nc(N)n(CC(=O)Nc3ccc(/C(C)=N\O)cc3)n2)cc(OC)c1OC | 95.2%
CCC1CN2C(=N1)c1ccccc1-c1cc(Cl)ccc12 (stereo not given) | 18.6%
CS(=O)(=O)Nc1cccc(-c2ccc3ncnc(Nc4ccc(F)c(Cl)c4)c3c2)c1 | 7.1% (active)
CCN1CCN(Cc2ccc(NC(=O)Nc3cccc(-n4ccc5c(NC(=O)c6ccccc6)nccc54)c3)cc2C(F)(F)F)CC1 | 86.6%
O=[N+]([O-])c1cccc2cc(S(=O)(=O)O)ccc12 | 99.9%
CCN(CC)CCNc1ccc([N+](=O)[O-])c2sc3cc(Cl)ccc3c(=O)c12 | 40.2%
Cc1[nH]n(C(=O)c2ccncc2)c(=O)c1N=Nc1ccc(S(=O)(=O)Nc2ccncn2)cc1 | 108%
O=C1OC(c2ccc(-c3ccccc3)cc2)=C/C1=C/C=C/c1ccccc1 | 97%
CCOC(=O)C1CN(Cc2ccccc2)C(=O)C1=O (stereo not given) | 95%
CC(C)(CCN=C(N)Nc1ccccn1)c1ccc(C(F)(F)F)cc1 | -11.2% (active)
O=C(Nc1ccc(-n2cc(-c3ccncc3)c(-c3ccc(O)c(Cl)c3)n2)cc1)c1cc(Cl)cc(Cl)c1 | 33.6%
CCOc1ccc(Cc2nccc3cc(OCC)c(OCC)cc23)cc1OCC | 39.1%
CNCCCOc1c(Br)cc(CCNC(=O)/C(Cc2cc(Br)c(OC)c(Br)c2)=N/O)cc1Br | -47.1% (active)
CN1C(=O)C2(SCC(C(=O)NCC(=O)OC(C)(C)C)N2C(=O)C2CCCCC2)c2ccccc21 (stereo not given) | 98.7%
O=c1c2ccccc2sc2c(N3CCCC3)nc3ccccc3c12 | 95%
CC(C)(C)C(=O)/C=c1/[nH]c(=O)/c(=C/c2ccccc2O)s1 | 34%
N#CC(C#N)=C(C#N)c1c[nH]c2ccccc12 | 62.4%
COC(OC)C1(c2ccccc2)NC(=O)NC1=O (stereo not given) | 109%
O=C(Nc1ccc(F)cc1)Nc1ccc(Cl)c([N+](=O)[O-])c1 | 19%
